Records with an inconclusive call do not appear. Activity calls are given as the source filed them. Calls come from the whole dose curve; as a rule, active = well fitted inhibition curve with a large enough effect; inconclusive = small, poorly fitted or top-dose-only effect, or effect the other way; inactive = flat fitted curve, though single readings scatter.
Each compound was assayed against D(1A) dopamine receptor (Homo sapiens) (UniProt P21728) (assay: HTS Assay for Allosteric Agonists of the Human D1 Dopamine Receptor: Primary Screen for Antagonists (AID 488983; note: nearly all actives have a fitted effect of over 65% in size)). Details: D1 receptor cell assay, antagonist mode, qHTS titration; series mostly up to 41.8 µM; activity change, negative = inhibition: at the top concentration.
Chain of D(1A) dopamine receptor (Homo sapiens) (P21728 whole entry, looked up): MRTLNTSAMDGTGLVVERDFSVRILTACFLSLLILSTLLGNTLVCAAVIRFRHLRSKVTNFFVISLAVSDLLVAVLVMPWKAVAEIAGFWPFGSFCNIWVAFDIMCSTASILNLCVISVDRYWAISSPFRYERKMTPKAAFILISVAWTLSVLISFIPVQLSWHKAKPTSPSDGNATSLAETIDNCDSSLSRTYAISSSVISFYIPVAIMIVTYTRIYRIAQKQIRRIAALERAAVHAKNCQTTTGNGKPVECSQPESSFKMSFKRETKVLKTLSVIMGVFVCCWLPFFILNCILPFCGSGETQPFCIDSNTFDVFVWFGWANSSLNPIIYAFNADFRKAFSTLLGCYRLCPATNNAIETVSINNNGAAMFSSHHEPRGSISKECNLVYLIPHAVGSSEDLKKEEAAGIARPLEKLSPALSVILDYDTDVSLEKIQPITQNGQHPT
Excerpt: Dopamine receptors (DARs) are involved in the etiology and/or therapy of a number of neuropsychiatric and endocrine disorders. For instance, all receptor-based antiparkinsonian drugs work via stimulating the […] DAR subtype whereas all FDA-approved antipsychotic agents are antagonists of this receptor. […] There are three different types of allosteric modulators that we are seeking, two of which will stimulate or augment receptor signaling, allosteric agonists and potentiators, while the third, allosteric antagonists, will attenuate receptor signaling. The present primary screening assay measures compound agonism by tracking calcium flux in a […], inducible Hek293 Trex D1 cell line.
Freshly passaged cells are plated in 1536 well black, clear bottom plates at a density of 4000 cells/well in 3 ul of complete media containing 1x tetracycline inducer. After an overnight incubation at 30 C in 5% CO2, cells are loaded with 2 ul of the no wash Calcium Assay Kit (ABD Bioquest) and incubated at room temperature for 30 to 90 minutes. A 10 cycle (1 second/cycle) baseline measurement is taken and then the FDSS online 1536 pintool delivers 23 nl of compound library (as well as dopamine controls) to the plate. The plate is measured for kinetically at 1 cycle/sec for 180 seconds and is considered to be the agonist portion of the assay (eg, compounds which activate a positive calcium response during this portion are flagged as potential agonists). Following the 180 second read, 1 ul of an EC80 of dopamine is delivered by an onboard pipette head. Measurements are taken kinetically for an additional 180 seconds.
With `Nc1ncnc2n[nH]c(Nc3ccc(F)cc3)c12` the “activity change, negative = inhibition” value was -19.8% (inactive). In the case of `O=C1NC(c2cccc([N+](=O)[O-])c2)=CCN1c1ccccc1O`, the “activity change, negative = inhibition” value is reported as 13.4% (inactive). `Clc1ccc2c(c1)N=C(N1CCNCC1)c1ccccc1N2` was tested, and the Potency was 562 nM (active). `COC(=O)C1=CO[C@@H](O)[C@@H]2C(CO)=CC[C@H]12` was tested, and the “activity change, negative = inhibition” value was 6.07% (inactive). In the case of `O=[N+]([O-])c1ccc(-c2nc(-c3ccc(F)cc3)c(-c3ccncc3)[nH]2)cc1`, the “activity change, negative = inhibition” value is reported as -25.8% (inactive). In the case of `Cn1cnc2c(NCc3ccccc3)nc(NCCO)nc21`, the “activity change, negative = inhibition” value is reported as 5.45% (inactive). `COc1ccccc1N1CCN(CCN2C(=O)CC3(CCCC3)CC2=O)CC1` was tested, and the “activity change, negative = inhibition” value was 6.8% (inactive). For `COc1cccc2c1[C@@H]1CN(CCCCn3c(=O)[nH]c4c(sc5ncc(-c6ccccc6)nc54)c3=O)C[C@@H]1CO2`, the “activity change, negative = inhibition” value was -13.8% (inactive). For `NC(N)=NCCCCN=C(N)N`, the “activity change, negative = inhibition” value was -5.53% (inactive). `Cc1nn(-c2ccccc2)c(C)c1/C=N/N1CCN(Cc2ccccc2)CC1` was tested, and the “activity change, negative = inhibition” value was -21% (inactive). For `CN(C)c1cc2c(Nc3ccc4c(cnn4Cc4ccccc4)c3)ncnc2cn1`, the “activity change, negative = inhibition” value was -3.69% (inactive). In the case of `CCN(CC)CCNC(=O)c1ccc(NS(C)(=O)=O)cc1`, the “activity change, negative = inhibition” value is reported as 5.11% (inactive). For `N[C@@H](Cn1ccc(=O)c(O)c1)C(=O)O`, the “activity change, negative = inhibition” value was 0.457% (inactive). `Brc1ccc([C@H]2CN3CCSC3=N2)cc1` was tested, and the “activity change, negative = inhibition” value was 3.28% (inactive). With `C[N+](C)(C)CCO` the “activity change, negative = inhibition” value was 8.36% (inactive). For `O=C1NC(=O)/C(=C/c2ccc3c(c2)OC(F)(F)O3)S1`, the “activity change, negative = inhibition” value was -29.7% (inactive).
% is set by controls: 0 for no effect and ±100 for the full control effect; potency is the fitted concentration of half-maximal effect.
